DRD3 antagonist: antagonists of human D3 dopamine receptor; max response, negative = inhibition, %; 2.5% of 360,000 active; AID 652054; D3R cells, DiscoveRx beta-arrestin luminescence, antagonist mode; stronger effect = lower value; in the data active = max response below about -50%; inconclusive = no clear call, values can overlap the other calls; note: % is set by controls: 0 for no effect and ±100 for the full control effect
Target sequence (P35462 whole entry, looked up): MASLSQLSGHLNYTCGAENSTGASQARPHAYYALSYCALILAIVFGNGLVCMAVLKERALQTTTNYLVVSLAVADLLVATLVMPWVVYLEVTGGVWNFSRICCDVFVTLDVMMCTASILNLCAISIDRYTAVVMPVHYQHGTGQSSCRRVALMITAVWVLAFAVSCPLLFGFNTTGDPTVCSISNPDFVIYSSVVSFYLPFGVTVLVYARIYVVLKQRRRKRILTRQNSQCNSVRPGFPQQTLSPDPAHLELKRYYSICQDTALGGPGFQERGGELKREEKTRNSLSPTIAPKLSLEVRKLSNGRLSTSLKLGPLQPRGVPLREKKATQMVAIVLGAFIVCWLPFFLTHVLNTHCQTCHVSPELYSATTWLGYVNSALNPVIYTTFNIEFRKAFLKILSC
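Cells expressing the human receptor were seeded at 1500 cells/well, incubated overnight at 37 degrees C in 5% CO2, then exposed to library compounds with dopamine controls for 90 minutes at 37 degrees C before luminescent detection.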
IL1B secr inh: inhibitors of inflammasome signaling (IL-1 beta secretion) | THP-1 LPS/ATP IL-1B secretion, AlphaLISA, 16 h; stronger effect = lower value | 4.7% of 360,000 active | activity change, % at 57.5 µM; in the data active = activity change below about -50%; inconclusive = mostly about -30% to -49%; note: % is set by controls: 0 for no effect and ±100 for the full control effect
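THP-1 cells pretreated 1 hr with compounds (up to 57.5 uM final), then stimulated with LPS (250 ng/mL final) plus ATP (1.25 mM final); secreted IL-1B measured by AlphaLISA after 16 hr, decreased signal indicating inhibition.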
D3 ag: D3 dopamine receptor (human) agonism. max activation, %. AID 652048. D3R DiscoveRx beta-arrestin cells, luminescence, 90 min. P35462. 0.58% of 410,000 active; in the data active = max activation above about 30%; note: 0% is about no effect
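Cells at 1500/well, incubated overnight, then treated with pinned compounds (dopamine as control) for 90 min at 37 degrees C. DiscoveRx reagent added for 30 - 60 minutes at room temperature; luminescence read.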
ClpP mod: qHTS Assay for Activators of ClpP. ATP-dependent Clp protease proteolytic subunit (Bacillus subtilis (strain 168)), P80244. purified B. subtilis ClpP, FRET peptide cleavage, 20 min. Potency, µM (doses to about 57.5 µM), for inactives: at the highest dose activity change, negative = active. 1.9% of 340,000 active. AID 651965, 2013; active = well fitted falling curve with a large enough effect; inconclusive = small, poorly fitted or top-dose-only effect; inactive = no such curve, though single readings can be large or run the other way; note: potency is the fitted concentration of half-maximal effect; the source files actives as falling curves though it sought activators and does not explain the sign; nearly all actives have a fitted effect of over 65% in size
Target sequence (P80244 whole entry, looked up): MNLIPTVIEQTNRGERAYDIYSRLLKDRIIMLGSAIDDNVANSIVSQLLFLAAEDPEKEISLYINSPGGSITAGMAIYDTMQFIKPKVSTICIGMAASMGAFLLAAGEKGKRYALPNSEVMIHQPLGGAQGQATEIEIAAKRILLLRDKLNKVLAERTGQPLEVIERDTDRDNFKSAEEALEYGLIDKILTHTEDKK
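FRET quenching reversal measured ClpP activation: 10 microg/mL B. subtilis ClpP at pH 8 with the FRET-FV decapeptide, read at 430 nm after 320 nm excitation. The 20-min minus 0-min signal was scaled between DMSO/no-enzyme wells and ADEP (5.8 microM final).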
DT40 TDP1 no CPT: qHTS for Inhibitors of human tyrosyl-DNA phosphodiesterase 1 (TDP1): qHTS in cells in absence of CPT; DT40 Tdp1-/- hTDP1 cells, no CPT, ATP luminescence, 48 h; Potency, µM (titrated, usually from 46.2 µM), for the others: at the top dose activity change, negative = growth inhibition, most hits filed as inhibitors; 15% of 420,000 active; AID 686978, 2013; note: potency is the fitted concentration of half-maximal effect; % is set by controls: 0 for no effect and ±100 for the full control effect; nearly all actives have a fitted effect of over 55% in size
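Compound effects on proliferation are scored in DT40 Tdp1-/-;hTDP1 cells in the absence of CPT. ATP levels (CellTiter-Glo luminescence) are recorded after a ≥48 hr, 37 °C incubation.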
DT40 TDP1 CPT: growth inhibition of DT40 Tdp1-/-;hTDP1 cells with camptothecin (screen for TDP1 inhibitors) | chicken DT40 Tdp1-/-;hTDP1 cells + 20 nM CPT, ATP luminescence, 48 h | Potency, µM (doses to about 46.2 µM), without a hit: top-dose activity change, negative = growth inhibition, most hits filed as inhibitors | 12% of 420,000 active | AID 686979; note: potency is the fitted concentration of half-maximal effect; % is set by controls: 0 for no effect and ±100 for the full control effect; nearly all actives have a fitted effect of over 55% in size
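Cell growth measured by CellTiter-Glo luminescence after a minimum 48 h, 37 C compound exposure with 20 nM CPT in Tdp1-knockout DT40 cells stably expressing hTDP1, seeded 400/well; qHTS titration format.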
* hit, by the source's call. Only some compounds are listed: those with a hit (about 21% of all), similar ones and a draw of the others. Unless noted, calls come from the whole dose curve; as a rule, active = well fitted inhibition curve with a large enough effect; inconclusive = small, poorly fitted or top-dose-only effect; inactive = flat fitted curve, though single readings scatter.

`Cc1cc(C)cc(Nc2ccc([N+](=O)[O-])nc2[N+](=O)[O-])c1` gave DRD3 antagonist 10, IL1B secr inh 18, D3 ag -4, ClpP mod 0%, DT40 TDP1 no CPT -9% and DT40 TDP1 CPT -2%.
For CCC(=O)NC1=C(C#N)C2(CCCC2)Cc2ccccc21 the results were DRD3 antagonist 22, IL1B secr inh 2, D3 ag -1, ClpP mod 32µM*, DT40 TDP1 no CPT -16% and DT40 TDP1 CPT 24%.
For O=C(Nc1nc(-c2ccco2)cs1)c1ccccc1 the results were DRD3 antagonist 28, IL1B secr inh -21, D3 ag 6, ClpP mod -1%, DT40 TDP1 no CPT inconclusive and DT40 TDP1 CPT 13µM*.
Clc1ccc(-c2cc(C3CCNCC3)[nH]n2)cc1 was read as DRD3 antagonist -1, IL1B secr inh inconclusive, D3 ag 8, DT40 TDP1 no CPT 26µM* and DT40 TDP1 CPT 23µM*.
`Cc1ccc(NC(=O)c2cc(S(=O)(=O)NCCc3ccccc3)ccc2F)cc1Cl` gave DRD3 antagonist -19, IL1B secr inh -88*, D3 ag 4, ClpP mod -1%, DT40 TDP1 no CPT inconclusive and DT40 TDP1 CPT inconclusive.
COc1ccc(/C=C2\SC(=S)N(CCC(=O)Nc3ccc(C(=O)O)cc3)C2=O)cc1OC was read as DRD3 antagonist 12, IL1B secr inh 8, D3 ag 5, ClpP mod 0%, DT40 TDP1 no CPT 15% and DT40 TDP1 CPT -5%.
Cc1cccc(C)c1C(O)c1ncc(-c2cccc(C(F)(F)F)c2)[nH]1 (configuration not stated) was read as DRD3 antagonist -61*, IL1B secr inh -26, D3 ag -3, ClpP mod -3%, DT40 TDP1 no CPT inconclusive and DT40 TDP1 CPT inconclusive.
Screening O=C(COc1ccc(Br)cc1Cl)NC1CCN(Cc2ccccc2)CC1 returned DRD3 antagonist inconclusive, IL1B secr inh -81*, D3 ag -23, ClpP mod 1%, DT40 TDP1 no CPT inconclusive and DT40 TDP1 CPT inconclusive.
Cn1c(=O)[nH]c(=O)c2c1nc(NCCN)n2CCOc1ccccc1 was read as DRD3 antagonist 4, IL1B secr inh 27, D3 ag -8, ClpP mod 0%, DT40 TDP1 no CPT 13µM* and DT40 TDP1 CPT inconclusive.
CC1=NN(c2ccccc2)C(=O)/C1=C\c1cn(-c2ccccc2)nc1C was read as DRD3 antagonist 17, IL1B secr inh 38, D3 ag 9, DT40 TDP1 no CPT -14% and DT40 TDP1 CPT inconclusive.
`COc1ccc(Cl)cc1NC(=O)CN(C)C(=O)c1sc2ccccc2c1Cl` gave DRD3 antagonist 1, IL1B secr inh -6, D3 ag -5, ClpP mod -3%, DT40 TDP1 no CPT inconclusive and DT40 TDP1 CPT 16µM*.
For COCCN(C(=O)CSc1nnc(-c2ccncc2)n1C)c1c(N)n(CC(C)C)c(=O)[nH]c1=O the results were DRD3 antagonist 14, IL1B secr inh 20, D3 ag 3, ClpP mod 0%, DT40 TDP1 no CPT 3% and DT40 TDP1 CPT -1%.
Screening c1ccc(C(c2ccccc2)N2CCC3(CCNCC3)CC2)cc1 returned DT40 TDP1 no CPT 2.6µM* and DT40 TDP1 CPT 5.8µM*.
Cc1ccc(C2Nc3cc(C)c(C)cc3-n3c(-c4ccccc4)c4c(=O)n(C)c(=O)n(C)c4c32)o1 (configuration not stated) was read as D3 ag 7, ClpP mod -14%, DT40 TDP1 no CPT 9.2µM* and DT40 TDP1 CPT 7.3µM*.
Screening COc1ccc(S(=O)(=O)c2cnc3cc(OC)c(OC)cc3c2N2CCCC(C)C2)cc1 (configuration not stated) returned D3 ag 2, ClpP mod 1%, DT40 TDP1 no CPT inconclusive and DT40 TDP1 CPT inconclusive.
`CCOC(=O)c1[nH]c2ccc(OC)cc2c1NC(=O)CCN1CCSCC1` gave DRD3 antagonist -7, IL1B secr inh 22, D3 ag 0, ClpP mod 13µM*, DT40 TDP1 no CPT -30% and DT40 TDP1 CPT -14%.
For N#C/C(=C\c1ccc2c(c1)OCCO2)C(=O)Nc1nccs1 the results were DRD3 antagonist -2, IL1B secr inh 11, D3 ag -3, DT40 TDP1 no CPT 3% and DT40 TDP1 CPT 1%.
Cc1ccc(OCCC(=O)OCC(=O)NCCc2ccc(Cl)cc2)cc1 was read as DRD3 antagonist -7, IL1B secr inh 12, D3 ag -10, ClpP mod 66%, DT40 TDP1 no CPT -21% and DT40 TDP1 CPT 1%.
Fc1ccc(N2CCN(C3CCC(c4ccccc4)CC3)CC2)cc1 (configuration not stated) was read as DRD3 antagonist -82*, IL1B secr inh 12, D3 ag -13, ClpP mod -1%, DT40 TDP1 no CPT -20% and DT40 TDP1 CPT -29%.
Screening CC1CN=C2C(C(=O)Nc3ccccc3)=C(O)CC(c3ccccc3)N21 (configuration not stated) returned DRD3 antagonist 1, IL1B secr inh -5, D3 ag 1, ClpP mod 3%, DT40 TDP1 no CPT 23µM* and DT40 TDP1 CPT inconclusive.
For O=C(N[C@@H]1c2ccccc2C2(CCN(C(=O)c3cc4ccccc4oc3=O)CC2)[C@H]1O)c1cccnc1 the results were DT40 TDP1 no CPT -6% and DT40 TDP1 CPT -1%.
Screening Brc1ccc(CN2C3=NCCCN3c3ccccc32)cc1 returned DRD3 antagonist 6, IL1B secr inh -55*, D3 ag 0, ClpP mod -1%, DT40 TDP1 no CPT inconclusive and DT40 TDP1 CPT 16µM*.
CCOC(=O)c1cc(OC)c2cccc(CN3CCCC(C)(C(=O)NCCOC)C3)c2c1 (configuration not stated) was read as DRD3 antagonist -3, IL1B secr inh 0, D3 ag -1, ClpP mod -16%, DT40 TDP1 no CPT 6.5µM* and DT40 TDP1 CPT 9.2µM*.
`CCC[C@H]1CN(c2ccc(OC)cc2)C(=O)[C@@H]1CC(=O)Nc1ccccc1` gave DRD3 antagonist 18, IL1B secr inh -8, D3 ag 2, ClpP mod 1%, DT40 TDP1 no CPT inconclusive and DT40 TDP1 CPT inconclusive.

Bioassay records deposited in PubChem BioAssay by National Center for Advancing Translational Sciences (NCATS).
